IL-1B inflam inh: blocks inflammasome-driven IL-1 beta release. 4.7% of 360,000 active. THP-1 LPS/ATP IL-1B secretion, AlphaLISA, 16 h; hits give low values. activity change, % at 57.5 µM; in the data active = activity change below about -50%; inconclusive = mostly about -30% to -49%
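Secreted IL-1B measured by AlphaLISA bead assay after 16 h compound exposure of THP-1 cells; compounds (final up to 57.5 uM) added 1 h before LPS (250 ng/mL) and ATP (1.25 mM) stimulation; lower signal means less secretion.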
TDP1 cell CPT: DT40-hTDP1 cell growth loss with CPT | Potency, µM (series often up to 46.2 µM), most hits filed as inhibitors | 12% of 420,000 active | chicken DT40 Tdp1-/-;hTDP1 cells + 20 nM CPT, ATP luminescence, 48 h; also: nearly all actives have a fitted effect of over 55% in size
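Cell growth measured by CellTiter-Glo luminescence after a minimum 48 h, 37 C compound exposure with 20 nM CPT in Tdp1-knockout DT40 cells stably expressing hTDP1, seeded 400/well; qHTS titration format.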
HT1080 IDH1KD tx: kills HT-1080 cells with IDH1 knockdown | HT-1080 IDH1 knockdown viability, ATP luminescence, 48 h | 2% of 360,000 active | Potency, µM (titrated, usually from 46.1 µM), actives largely listed as cytotoxic | AID 686971
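After a 2 h attachment period, IDH1KD HT-1080 cells took pin-transferred compound for 48 h at 37 °C; ATP-based luminescence after 10 min room-temperature reagent incubation reported viability.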
uPA generation: cell surface uPA generation inhibition | cell surface uPA generation assay, qHTS | Potency, µM (highest dose often 38.3 µM), hits mostly inhibitors | 0.31% of 330,000 active | AID 540303; active = well fitted inhibition curve with a large enough effect; inconclusive = small, poorly fitted or top-dose-only effect; inactive = no such curve, though single readings can be large or run the other way; tested in mouse RAW 264.7 cells; also: nearly all actives have a fitted effect of over 55% in size
HT1080-NT tox: kills 2HG-producing HT-1080-NT fibrosarcoma cells | HT-1080-NT fibrosarcoma viability, CellTiter-Glo ATP luminescence, 48 h | Potency, µM (highest dose often 46.1 µM), most hits filed as cytotoxic | 1.6% of 360,000 active | AID 686970;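 also: NT is the 2HG producing partner of a matched IDH1 knockdown line; nearly all actives have a fitted effect of over 55% in size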
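Luminescent CellTiter-Glo readout after 48 hours of compound exposure at 37 degrees C defined viability of HT-1080-NT cells. Activity was normalized to DMSO wells and cell-free media wells; concentration-response curves were fitted and assigned curve classes.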
TDP1 cell noCPT: qHTS for Inhibitors of human tyrosyl-DNA phosphodiesterase 1 (TDP1): qHTS in cells in absence of CPT. DT40 Tdp1-/- hTDP1 cells, no CPT, ATP luminescence, 48 h. Potency, µM (doses to about 46.2 µM), usual class: inhibitors. 15% of 420,000 active. AID 686978, 2013; also: nearly all actives have a fitted effect of over 55% in size
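A cellular qHTS used chicken DT40 cells lacking endogenous Tdp1 but carrying stably transfected human TDP1. Compounds were applied without camptothecin, and cell growth kinetics were judged by ATP-dependent luminescence after ≥48 hr.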
Numbers stand for hits; ! = a repeat was not active; [ ] = remark or other dose. Most compounds without a hit are left out; they make up all but 19% or so of the library. Unless noted, calls follow the shape of the dose curve; as a rule, active = well fitted curve in the direction sought with a large enough effect; inconclusive = small, poorly fitted or top-dose-only effect, or another doubt; inactive = no such curve, though single readings can be large; an effect the other way counts as inactive or inconclusive.

What do the screens show for `C=CCN1C(=O)NC(c2ccc(OC)cc2)(C(F)(F)F)S/C1=C(\C#N)c1nnc(N2CCOCC2)n1-c1ccccc1` (stereo not given)?
IL-1B inflam inh: -52; TDP1 cell CPT: inactive; HT1080 IDH1KD tx: inactive; uPA generation: inactive; HT1080-NT tox: inconclusive; TDP1 cell noCPT: inactive

What do the screens show for `O=C(CSc1nc2nc(-c3cccs3)cc(C(F)(F)F)c2c(=O)[nH]1)Nc1c(F)c(F)c(F)c(F)c1F`?
IL-1B inflam inh: inactive; TDP1 cell CPT: inconclusive; HT1080 IDH1KD tx: inactive; uPA generation: inactive; HT1080-NT tox: 12µM; TDP1 cell noCPT: inconclusive

Results for CCc1nc(N)nc(N)c1-c1ccc(Cl)cc1 ?
IL-1B inflam inh: inactive; TDP1 cell CPT: 0.944µM; HT1080 IDH1KD tx: 1.16µM; uPA generation: inconclusive; HT1080-NT tox: 0.82µM; TDP1 cell noCPT: 0.651µM

What do the screens show for `Clc1nssc1=Nc1ccccc1`?
IL-1B inflam inh: inactive; TDP1 cell CPT: 16µM; HT1080 IDH1KD tx: inactive; uPA generation: inactive; HT1080-NT tox: inactive; TDP1 cell noCPT: 15µM

What do the screens show for `COC(=O)[C@@]12C[C@@H](CC(=O)N3CCN(C(=O)c4ccco4)CC3)C(=O)N(Cc3cccc4ccccc34)C1=CCC(C)(C)C2`?
IL-1B inflam inh: inconclusive; TDP1 cell CPT: inconclusive; HT1080 IDH1KD tx: 21µM; HT1080-NT tox: inconclusive; TDP1 cell noCPT: 18µM

Results for O=c1c2ccccc2sn1-c1ccc(F)cc1 ?
IL-1B inflam inh: -109; TDP1 cell CPT: 3.3µM; HT1080 IDH1KD tx: inactive; uPA generation: inconclusive; HT1080-NT tox: inconclusive; TDP1 cell noCPT: 3.7µM

Results for CCOC(=O)Cn1cc(Cl)cc(C(=O)Nc2ccccc2)c1=O ?
IL-1B inflam inh: inactive; TDP1 cell CPT: inactive; HT1080 IDH1KD tx: inactive; uPA generation: inactive; HT1080-NT tox: inactive; TDP1 cell noCPT: inactive

Results for O=C(NC(Cc1ccc(O)cc1)C(=O)O)c1ccc2c(c1)OCO2 (stereo not given) ?
IL-1B inflam inh: inactive; TDP1 cell CPT: inactive; HT1080 IDH1KD tx: inactive; uPA generation: inactive; HT1080-NT tox: inactive; TDP1 cell noCPT: inactive

What do the screens show for `CN(C)C(CNC(=S)Nc1ccc(F)cc1)c1cccnc1` (stereo not given)?
IL-1B inflam inh: inactive; TDP1 cell CPT: inactive; HT1080 IDH1KD tx: inactive; uPA generation: inactive; HT1080-NT tox: inactive; TDP1 cell noCPT: inactive

How did COc1cccc(C(=O)NCCS(=O)(=O)N2CCc3ccccc3C2)c1 do in these assays?
IL-1B inflam inh: inactive; TDP1 cell CPT: inactive; HT1080 IDH1KD tx: inactive; uPA generation: inactive; HT1080-NT tox: inactive; TDP1 cell noCPT: inactive

What do the screens show for `O=C(CCN1C(=O)/C(=C/c2ccccc2)SC1=S)N1CCCCCC1`?
IL-1B inflam inh: -100.8; TDP1 cell CPT: 11.6µM; HT1080 IDH1KD tx: inactive; uPA generation: inactive; HT1080-NT tox: inactive; TDP1 cell noCPT: 20.6µM

What do the screens show for `COc1ccc(C2/C(=C(\O)c3ccc4c(c3)CC(C)O4)C(=O)C(=O)N2Cc2cccnc2)c(OC)c1` (stereo not given)?
IL-1B inflam inh: inactive; TDP1 cell CPT: inactive; HT1080 IDH1KD tx: inactive; uPA generation: inactive; HT1080-NT tox: inactive; TDP1 cell noCPT: inactive

Results for CCc1cccc(NC(=O)CCn2nc(C)cc2C)c1 ?
TDP1 cell CPT: inactive; TDP1 cell noCPT: inactive

How did CCOC(=O)C1CCN(C(=O)c2ccc3c(c2)sc2nc(-c4ccccc4)cn23)CC1 do in these assays?
TDP1 cell CPT: 6.5µM; TDP1 cell noCPT: 23µM

What do the screens show for `COc1ccc(C(=O)COC(=O)c2cc(=O)c3ccccc3o2)cc1`?
IL-1B inflam inh: inactive; TDP1 cell CPT: inactive; HT1080 IDH1KD tx: inactive; uPA generation: inactive; HT1080-NT tox: inactive; TDP1 cell noCPT: inactive

What do the screens show for `O=C(CSC1CS(=O)(=O)c2cc([N+](=O)[O-])ccc21)NNC(=O)c1ccc(Cl)cc1` (stereo not given)?
IL-1B inflam inh: inactive; TDP1 cell CPT: 5.2µM; HT1080 IDH1KD tx: inactive; uPA generation: inactive; HT1080-NT tox: inactive; TDP1 cell noCPT: 2.3µM

How did O=C(NCC(c1ccc2c(c1)OCO2)N1CCOCC1)C(=O)Nc1ccc(Cl)cc1 (stereo not given) do in these assays?
TDP1 cell CPT: inconclusive; TDP1 cell noCPT: inactive

Compound activity (PubChem)
